An excerpt weighted towards active compounds, which were near 3.6% of everything screened.
Peg3 prom inh = reduces Peg3 promoter-driven luciferase expression in HeLa | HeLa PEG-Prom luciferase reporter, luminescence, overnight | inhibition, % at 20 µM | 1.7% of 360,000 active | AID 588405;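 active = inhibition of at least 50% at 20 µM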
HSP90 inh = blocks HSP90-mediated luciferase refolding in reticulocyte lysate; 0.91% of 290,000 active; inhibition, % at 5.6 µM; AID 1789; Rabbit reticulocyte lysate, luciferase refolding luminescence, 3 h;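 active = inhibition above the screen-wide mean plus 3 SD, computed separately per campaign, cut at about 16% in these data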;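 also: 0% = DMSO wells and 100% = 60 µM geldanamycin wells; inhibitors lower the luminescence because luciferase stays unfolded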
KKLEB cytotox = CF airway cell cytotoxicity counter-screen; KKLEB CF airway cells viability, ATPlite luminescence, overnight; active compounds read low; cells stimulated with P. aeruginosa culture filtrate; activity change (cytotoxicity), % at 5 µM; 0.36% of 360,000 active;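 active = corrected activity change at or below -50% at 5 µM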
CF NFkB block = blocks PAF-induced NF-kB reporter in cystic fibrosis cells; inhibition, % at 5 µM; AID 588850; 0.86% of 360,000 active; KKLEB NF-kB-GFP reporter, GFP fluorescence overnight;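 active = at least 50% inhibition at 5 µM, scaled per plate between neutral and stimulator controls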;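 also: PAF is a Pseudomonas aeruginosa culture filtrate used as stimulus; plate controls were PAF-stimulated DMSO wells for no effect and unstimulated DMSO wells for full effect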
LGR2 antag = Drosophila LGR2 receptor signaling inhibition; HEK293 LGR2, CRE-luciferase, bursicon-stimulated, 4 h; inhibition, % at 9.99 µM; 0.35% of 380,000 active;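 active = drop in luminescence signal, shown as inhibition above about 50% in the replicate tests, limit read from the data, passing the limit was not always enough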;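 also: agonist challenge used bursicon conditioned medium at about half maximal strength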
Mdm2-MdmX inh = inhibitors of human Mdm2/MdmX interaction; AID 485346; O15151+Q00987; SaOS-2 split-luciferase Mdm2/MdmX complementation, luminescence; 3% of 330,000 active; inhibition, % at 8 µM;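 active = inhibition of at least 50% at 8 µM in the primary screen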
Starred values were filed as active, the others as inactive; nt = no result given.

SMILES	Peg3 prom inh	HSP90 inh	KKLEB cytotox	CF NFkB block	LGR2 antag	Mdm2-MdmX inh
Cc1ccccc1-c1cnc2c(c1)C(=O)N([C@H](C)CO)C[C@@H](C)[C@H](CN(C)C(=O)CC1CC1)O2	nt	nt	nt	nt	6	nt
C=C1CC2(CC(c3ccccc3)OC(c3ccccc3)C2)OC1=O (configuration not stated)	96*	nt	-66*	78*	-9	nt
CNc1nc(N/N=C/c2cc3c(cc2[N+](=O)[O-])OCO3)nc(Nc2ccccc2)n1	86*	-3	-4	2	-13	38
CO[C@@H](CN(C)S(=O)(=O)c1ccc(C)cc1)[C@H](C)CN(Cc1ccccc1Cl)[C@@H](C)CO	nt	nt	nt	nt	18	nt
CC=Cc1ccc2n(c1=O)C[C@H]1[C@H](CO)[C@@H](C(=O)NCc3ccccn3)[C@@H]2N1CCC (mixture of isomers)	nt	nt	nt	nt	-6	nt
C[C@@H]1CN([C@H](C)CO)C(=O)c2cc(NC(=O)Cc3ccccc3)ccc2O[C@@H](C)CCCCO[C@H]1CN(C)C(=O)CCC(F)(F)F	nt	nt	nt	nt	24	nt
CN(C)c1ncc(C2=C(Cl)C(=O)C(N3CCCC3)=C(Cl)C2=O)s1	57*	-1	2	0	nt	-17
COc1ccc(-c2cc(CNc3nc(NC(C)C)nc4cc(-c5ccccc5)sc34)on2)cc1	78*	nt	-20	-28	-63	nt
O=C(CCN1CCOCC1)c1ccc2c(c1)OCCO2	-10	0	3	-14	7	13
O=C1C=CC(=O)N1c1ccccc1N1C(=O)C=CC1=O	97*	nt	-15	61*	9	nt
COc1ccc(-c2nc3ccccc3n2Cc2ccc(C)cc2)cc1	-37	5	-2	0	-3	11
COc1ccc(/C=N/NC(=O)c2cccnc2)cc1O	10	5	13	-28	-7	12
Cc1occc(=O)c1OC(=O)Nc1ccc(Cl)c(Cl)c1	-5	4	-65*	77*	28	nt
C[C@@H]1CN([C@@H](C)CO)C(=O)c2cc(NC(=O)Nc3ccc(F)cc3)ccc2O[C@@H](C)CCCCO[C@@H]1CN(C)C(=O)Nc1ccc2c(c1)OCO2	nt	nt	nt	nt	5	nt
O=C(Nc1ccc(S(=O)(=O)N2CCCC2)cc1)c1ccc2c(=O)n3c(nc2c1)CCCCC3	11	2	5	6	9	39
CCC(C)[C@H](N)C(=O)N[C@H]1CCC2C3CC=C4C[C@@H](O)CC[C@]4(C)C3CC[C@@]21C (some centres not stated)	110*	nt	-67*	32	35	nt
CCS(=O)(=O)NCC[C@H]1CC[C@H](NC(=O)C2CCOCC2)[C@H](CO)O1	nt	nt	nt	nt	-1	nt
Cc1cccc(S(=O)(=O)c2c(N)n(/N=C/c3ccccc3)c3nc4ccccc4nc23)c1	-8	0	-2	0	nt	39
COc1ccc(CCNCc2ccc(-c3ccccc3)cc2)cc1OC	87*	nt	-9	11	-5	nt
Cc1cccc(N2CCN(C(=S)Nc3ccc4nc(N5CCN(C)CC5)cc(C)c4c3)CC2)c1C	104*	4	-73*	43	7	nt
COc1ccc(CNn2c(-c3cccs3)nc3ccccc3c2=O)cc1OC	53*	-2	-13	-14	18	34
CCCNCC1C(Oc2ccc(Cl)cc2Cl)C(=O)N1c1cccc(C)c1C (configuration not stated)	62*	1	-13	20	8	-4
CCOC(=O)c1ccc(-c2c(-c3ccc(OC)cc3)oc(=O)c3cc(OC)c(OC)cc23)cc1F	-13	nt	21	-18	-8	26
Cc1ccc2nc(/C(C#N)=C/c3ccc(-c4cccc([N+](=O)[O-])c4)o3)[nH]c2c1	115*	-3	-8	-35	-15	nt
Cc1ccc(NC(=O)c2ccc([N+](=O)[O-])o2)cc1S(=O)(=O)N1CCOCC1	102*	1	-5	56*	10	18
CCn1c(CCl)nc2cc(S(=O)(=O)N3CCOCC3)ccc21	71*	nt	1	8	-1	43
C[C@@H]1CN([C@@H](C)CO)C(=O)c2cc(NC(=O)Nc3ccc(C(F)(F)F)cc3)ccc2O[C@H]1CN(C)S(=O)(=O)c1ccc(Cl)cc1	nt	nt	nt	nt	19	nt
CCCC(=O)NC(c1ccco1)c1cc([N+](=O)[O-])c2cccnc2c1O (configuration not stated)	38	1	-11	57*	-3	45
C[C@@H]1CN([C@@H](C)CO)C(=O)c2cc(C3=CCCC3)cnc2O[C@H]1CN(C)Cc1ccc(C(=O)O)cc1	nt	nt	nt	nt	2	nt
Cc1ccc(/C=C/c2nc3ccccc3c(=O)[nH]2)cc1	3	14	-69*	-3	84*	-41

Assay outcomes deposited in PubChem by several laboratories.
